The results in this text go back to PubChem BioAssay AID488969 (Vanderbilt High Throughput Screening Facility, 2010).

Over roughly 110,000 compounds, “z-score” has its median near -0.1; the highest 2% begin near 2. For the sample, the highest values were picked, then their nearest neighbours and some compounds at random. Active and inactive are the calls of the source.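 Rule for the calls: active = z-score in the third read window above 3 or below -3; inactive = the rest.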

Sequence of Metabotropic glutamate receptor 8 (Rattus norvegicus) (P70579 whole entry, looked up): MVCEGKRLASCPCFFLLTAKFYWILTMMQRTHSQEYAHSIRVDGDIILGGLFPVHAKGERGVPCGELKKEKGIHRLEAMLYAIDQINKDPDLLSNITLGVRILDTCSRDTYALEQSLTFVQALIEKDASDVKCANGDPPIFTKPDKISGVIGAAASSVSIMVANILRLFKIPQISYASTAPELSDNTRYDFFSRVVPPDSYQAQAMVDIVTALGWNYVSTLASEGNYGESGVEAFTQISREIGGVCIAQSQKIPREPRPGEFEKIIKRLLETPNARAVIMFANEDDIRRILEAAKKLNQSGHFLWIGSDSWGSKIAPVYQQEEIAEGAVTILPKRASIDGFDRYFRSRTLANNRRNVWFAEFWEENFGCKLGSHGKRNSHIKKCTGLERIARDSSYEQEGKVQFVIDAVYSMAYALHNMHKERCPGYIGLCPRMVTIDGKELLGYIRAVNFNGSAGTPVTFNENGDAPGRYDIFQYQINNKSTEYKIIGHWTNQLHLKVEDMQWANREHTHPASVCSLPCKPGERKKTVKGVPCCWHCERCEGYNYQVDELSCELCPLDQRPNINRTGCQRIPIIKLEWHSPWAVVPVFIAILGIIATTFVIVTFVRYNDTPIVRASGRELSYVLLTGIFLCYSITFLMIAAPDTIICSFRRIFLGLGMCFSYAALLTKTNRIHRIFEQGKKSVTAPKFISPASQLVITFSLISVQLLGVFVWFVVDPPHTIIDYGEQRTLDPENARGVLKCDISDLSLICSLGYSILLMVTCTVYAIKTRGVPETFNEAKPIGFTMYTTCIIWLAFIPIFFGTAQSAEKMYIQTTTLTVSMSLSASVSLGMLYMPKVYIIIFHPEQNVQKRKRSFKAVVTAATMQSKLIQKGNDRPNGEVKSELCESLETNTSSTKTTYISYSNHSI

This assay has as its target Metabotropic glutamate receptor 8 (Rattus norvegicus) (UniProt P70579). The experiment in a line: mGluR8 Gi/Go-coupled signaling modulation – cell-based, rat, thallium flux, HTS, primary screen (AID 488969). The note with it: HEK293 rat mGluR8, GIRK (G protein-gated inwardly rectifying potassium channel) thallium flux, FluoZin2; at 10 µM; stronger effect = higher value; submaximal glutamate (EC20) added with thallium.
On to `Cc1occc1-c1nnc(SCC(=O)N(C)CCC#N)n1N`, for which the z-score is 0.286.

With `CCOC(=O)c1c(C=O)c(C)n(Cc2ccc(Cl)cc2)c1C`, the z-score came out at 0.0766.

Compound `Cn1nnc2cc(NC(=O)N3CCN(c4ccccn4)CC3)ccc21` had a z-score of 0.387.

With `O=C1c2cccc3cccc(c23)C(=O)N1CCN1CCN(C(=S)Nc2ccc(F)cc2)CC1`, the z-score came out at -0.203.

Regarding `COc1ccc(C(CC(=O)Nc2ccc(F)cc2)c2ccccc2)cc1` (configuration not stated), the z-score came out at 1.4.

For the compound `COCC(C)n1c(C)cc(C(=O)COC(=O)c2oc3ccccc3c2C)c1C` (configuration not stated), the z-score is -0.927.

In turn, `Cc1nc(NCCCO)c(C#N)c2c1COC(C)(C)C2` had a z-score of 1.53.

`Cc1ccc2cccc(S(=O)(=O)Nc3c(C)n(C)n(-c4ccccc4)c3=O)c2n1` came in with a z-score of -0.0715.

Take `COc1ccc(-c2ccc(CCC(=O)O)n2C(C)C)cc1`: the z-score was -0.109.

Consider `CNC(=S)N/N=C(\C)c1ccc(C(C)(C)C)cc1`, for which the z-score was 2.03.

For the compound `O=C(NCc1ccc(F)cc1)c1cc(S(=O)(=O)N2CCOCC2)ccc1F`, the z-score came to 0.0221.

For the compound `CNC(=S)SCCOc1ccc(C)cc1`, the z-score was 6.37 (active).

Compound `COc1nc(-c2ccccc2)cc(-c2ccc(OC)c(OC)c2)n1` displayed a z-score of -0.612.

In the case of `C=CCNC(=S)Nc1ccc2nc(C)c(C)nc2c1`, the z-score is 0.0978.

In the case of `CCSc1nnc(NC(=O)C2Cc3ccccc3CN2S(=O)(=O)CC)s1` (configuration not stated), the z-score is 0.295.

`Cc1ccc(OCc2n[nH]c(=S)n2C2CCCCC2)cc1` yielded a z-score of -1.04.

Take `COc1ccc(OC)c(NC(=O)CSc2nc3c(c(=O)n(C)c(=O)n3C)n2C)c1`: the z-score was -1.15.

As for `CNC(=S)Nc1ccc(OC)c(OC)c1`, the z-score came out at 0.0698.

As to `N#CCCN(Cc1ccccc1)C(=S)NC(=O)c1ccccc1`, the z-score came to 2.39.

As to `C=CCN(CC=C)C(=S)NC(=O)c1ccc(-c2ccccc2)cc1`, the z-score is 11.4 (active).

For `CCOC(=O)c1c(NC2=NS(=O)(=O)c3ccccc32)sc2c1CCC(C)C2` (configuration not stated), the z-score stood at 0.00913.

In turn, `CCN(CC)CCCN1C(=O)c2oc3ccccc3c(=O)c2C1c1cc(OC)ccc1OC` (configuration not stated) returned a z-score of 0.517.

`O=C(CSC(=S)N1CCOCC1)Nc1nc(=O)c2ccccc2s1` gave a z-score of 0.0572.

With `CCc1cc(C(=O)NNC(=S)Nc2cc(C)ccc2C)cs1`, the z-score was 6.35 (active).

In turn, `CCCOc1ccc(C(=O)NC(=S)Nc2nc(C)c(C(=O)N(C)C)s2)cc1` had a z-score of 0.54.

For `COc1cc(NC(=O)Cn2nnc(-c3ccncc3)n2)cc(OC)c1`, the z-score was 0.284.

Turning to `O=C(CN1CCN(c2ccccc2)CC1)Nc1cccc(C(F)(F)F)c1`, the z-score was 0.756.

For the compound `Cc1ccc(NC(=O)NC2CCN(S(=O)(=O)c3ccc(F)cc3)CC2)cc1`, the z-score stood at 0.564.

Consider `CC(/C=N/NC(=O)c1cc(-c2ccc(Cl)cc2)nc2ccccc12)=C\c1ccco1`, for which the z-score is 0.0726.

Consider `Cc1cc(C(=O)N=Nc2c(O)n(C(C)C)c3ccccc23)n[nH]1`, for which the z-score is 0.232.

For the compound `CCCN(CCC)CCNC(=O)CS(=O)Cc1nc(-c2ccc(C)cc2)oc1C` (configuration not stated), the z-score amounted to 1.19.

As for `Cc1ccc(/C=N/n2c(-c3ccncc3)n[nH]c2=S)cc1`, the z-score was 0.0356.

The compound `Oc1oc(-c2ccccc2)nc1C=Nc1cccc2ccccc12` displayed a z-score of -0.00127.

`COc1cc(C(=O)OCC(=O)Nc2ccc3c(c2)OC(F)(F)O3)ccc1OCc1c(C)noc1C` had a z-score of -0.513.

Regarding `COc1ccc(C2/C(=C(/O)c3ccccc3)C(=O)C(=O)N2CO)cc1` (configuration not stated), the z-score is 0.305.

Take `Cc1ccc(O)c(C(=O)/C=C/c2ccc3c(c2)OCCCO3)c1`: the z-score is 0.653.

As to `CCCNC(=O)c1cccc(COCC(F)(F)C(F)F)c1`, the z-score was -0.0567.

`CCC(C(=O)Nc1nc(C)cs1)c1ccccc1` (configuration not stated): the z-score was -0.691.

As to `O=C(CCC(=O)OCC(=O)c1cccc([N+](=O)[O-])c1)Nc1cccc(Cl)c1Cl`, the z-score amounted to -0.0921.

Compound `COc1cc(O)c(C(C)=O)cc1OC` showed a z-score of 0.68.

On to `O=C(CN1C(=O)/C(=C\c2cccc(F)c2)Oc2ccccc21)N1CCN(c2ccccn2)CC1`, for which the z-score was 0.117.

On to `Cc1cc2nc(CCN(Cc3cccnc3)C(=S)Nc3ccccc3)[nH]c2cc1C`, for which the z-score was 0.259.

Regarding `Cc1cccc2sc(NC(=O)CN3C(=O)c4ccccc4C3=O)nc12`, the z-score is -0.16.

As to `Cc1cc(=O)n2cc(-c3ccccc3)nc2[nH]1`, the z-score is -0.318.

Turning to `O=C(Nc1ccc(CN2CCOCC2)cc1)c1cc2ccccn2n1`, the z-score is 4.59 (active).

Regarding `O=C(C(=O)N1CCCc2ccccc21)c1c[nH]c2ccccc12`, the z-score is 0.104.

Turning to `CCOC(=O)N1CCN(c2cc(=O)n(-c3ccc(OCC)cc3)c(=O)[nH]2)CC1`, the z-score is -0.000123.

With `N#C/C(=C\c1ccc(-c2cccc(C(F)(F)F)c2)o1)C(=O)Nn1cnnc1`, the z-score was -0.113.

Take `CN=c1scc(-c2cccs2)n1/N=C/c1ccc(O)c(O)c1O`: the z-score was 3.01 (active).

For `CC12CC3CC(C)(C1)CC(CN1CCOCC1)(C3)C2`, the z-score came out at -0.06.

As to `COC(=O)c1ccc(C(=O)NC(=S)Nc2nc3c(s2)CCCC3)cc1`, the z-score was 9.51 (active).

As for `CCCCCn1ccc(=N)cc1`, the z-score came to 1.99.

For the compound `COc1ccc2nc(SCC(=O)Nc3ccc4c(c3)CCC4)[nH]c2c1`, the z-score is 0.226.

On to `COc1ccccc1OCCCCCc1c(C)n[nH]c1C`, for which the z-score stood at -0.151.

`Cc1ccccc1C(=O)NNC(=S)Nc1cccc(C(F)(F)F)c1` came in with a z-score of -0.0547.

For the compound `O=C(c1ccco1)N1CCN(C(=O)C2CCN(S(=O)(=O)c3cccc4nsnc34)CC2)CC1`, the z-score was 0.0379.

For the compound `O=C(N/N=C\c1ccc(Cl)cc1Cl)c1sccc1-n1cccc1`, the z-score is -0.203.

The compound `Cc1nc2ccc(NC3=NCCCCC3)cc2s1` showed a z-score of 0.806.

Consider `CCc1c(C)nc(SCC(=O)N2CCc3ccccc32)[nH]c1=O`, for which the z-score is 4.54 (active).

For `O=C(NC(=S)N1CCN(Cc2ccc3c(c2)OCO3)CC1)c1cccc(Br)c1`, the z-score was 9.35 (active).

`Nc1cc(N)nc(SCC(=O)Nc2ccccc2)n1` returned a z-score of -0.306.

On to `CCC(=O)Nc1ccc(C(=O)CSc2nnc(CNc3ccc(Cl)cc3)o2)cc1OC`, for which the z-score came to -0.38.

As to `CCCCn1c(N)c(C(=S)NC(=O)CC(C)(C)C)c(=O)n(C)c1=O`, the z-score was 9.54 (active).

Turning to `COc1ccc(NC(=O)CN(c2ccc(C)cc2)S(=O)(=O)c2c(C)nn(C)c2C)cc1OC`, the z-score amounted to -0.248.

`Cc1ccc(C)c(NC(=S)NNC(=O)c2csc(C)c2C)c1` gave a z-score of 2.09.

In turn, `Cc1nnc2n(Cc3ccccc3)c(=O)c3c4c(sc3n12)COC(C)(C)C4` showed a z-score of 0.198.

Regarding `COCC(=O)n1nc(NCc2ccc(OC)cc2)nc1NCc1ccc(OC)cc1`, the z-score is -0.00999.

`Cc1sc2ncnc(SC(C)C(=O)N3c4ccccc4Sc4ccccc43)c2c1C` (configuration not stated) came in with a z-score of 2.19.

The compound `Cc1nc2ccccc2n1CCc1nc2c3ccccc3nc(=S)n2[nH]1` showed a z-score of -0.257.

Regarding `CCOc1ccc(-c2cn3ccccc3n2)cc1[N+](=O)[O-]`, the z-score was 0.461.

Regarding `Cc1cc(-c2n[nH]c(=S)n2/N=C/C(Cl)=C/c2ccccc2)n[nH]1`, the z-score is -0.527.

`Cc1nn(C)c(C)c1CN(C)C(=O)c1cc2n(n1)C(C(F)(F)F)CC(c1cccs1)N2` (configuration not stated) registered a z-score of 0.0534.

As for `Cc1ccc(NC(=S)N/N=C/c2ccc(Cl)c([N+](=O)[O-])c2)cc1`, the z-score was -0.0758.

Consider `COC(=O)/C(=C/Nc1cccc2ccccc12)[N+](=O)[O-]`, for which the z-score is -0.204.

The compound `O=C(CN(Cc1ccc2c(c1)OCO2)C(=O)c1cnsn1)NC1CCCC1` gave a z-score of -0.186.

With `CN(C)CCNC(=O)c1cc2c(=O)n(C)c3ccccc3c2n1C`, the z-score is 0.703.

Consider `O=C(CC(=O)c1ccccc1O)c1cccc(F)c1`, for which the z-score is 3.63 (active).

`O=C(NC(=S)Nn1cnc2c(cnn2-c2ccccc2)c1=O)c1ccc(Oc2ccccc2)cc1` registered a z-score of 2.08.

With `COc1ccc(N(CC(O)CN2C(=O)NC(C)(C)C2=O)S(=O)(=O)c2ccccc2)cc1` (configuration not stated), the z-score was -0.294.

The compound `CCOC(=O)c1ccc(Oc2nc(NC)nc(OC)n2)cc1` registered a z-score of -0.524.

Turning to `COc1ccc(N/N=C(/C(N)=O)C2=NC(C)(C)Cc3ccccc32)cc1`, the z-score was -0.381.

In the case of `O=C(Nc1cccc(Oc2ccc3c(c2)C(=O)NC3=O)c1)c1cccs1`, the z-score was 0.83.

The compound `CCCCn1c(Cc2ccccc2)nnc1SCC(=O)N1CCOCC1` showed a z-score of -0.257.

In the case of `CCCCNC(=S)N/N=C/C1=CCC2CC1C2(C)C` (configuration not stated), the z-score amounted to 1.99.

On to `CC(C)C(=O)NC(Nc1ccccc1F)C(Cl)(Cl)Cl` (configuration not stated), for which the z-score is -0.185.

`O=C(COc1ccc(Cl)cc1Cl)OCC(=O)N1CCCc2ccccc21`: the z-score amounted to -0.0629.

In turn, `CC(=O)Nc1ccc(C(=O)NNC(=O)CCc2ccccc2)cc1` had a z-score of -0.185.

`O=c1c2c(-c3cccs3)csc2ncn1-c1ccccc1` displayed a z-score of -0.0624.

Compound `CS(=O)(=O)c1ccc2nc(NC(=O)Nc3ccc(Cl)cc3)sc2c1` came in with a z-score of 0.161.

Regarding `CCSc1nnc(NC(=O)C2(C)Cc3ccccc3C(=O)O2)s1` (configuration not stated), the z-score is -0.0977.

`NC(=O)c1c(NC(=O)CSc2nc3c(c(C(F)(F)F)n2)CCc2ccccc2-3)sc2c1CCCC2` returned a z-score of -0.123.

Consider `Cc1cc(C)nc(/N=C(\N)Nc2cccc([N+](=O)[O-])c2)n1`, for which the z-score was found to be -1.04.

As to `C(/C=C/C=C/Nc1ccccc1)=Nc1ccccc1`, the z-score was 16.2 (active).

With `Cc1ccc2c(c1)c1c(n2CC(O)Cn2c(C)nc3ccccc32)CCCC1` (configuration not stated), the z-score was -0.427.

For `CN1CCN(CCCNC(=O)c2ccc(CSCc3cccc(Cl)c3)o2)CC1`, the z-score stood at 1.35.

`CCCn1c(C)cc(/C=C(\C#N)C(=O)OCC(=O)Nc2cc(OC)c(OC)c(OC)c2)c1C` yielded a z-score of -0.21.

The compound `COc1ccc(NC(=O)c2ccco2)cc1NC(=O)c1ccc(C)cc1` gave a z-score of -0.304.

The compound `CC(C)Cc1nc(N2CCOCC2)c(C#N)c2c1COC(C)(C)C2` showed a z-score of 2.42.

`COC(=O)c1ccc(OC(=O)c2ccccc2F)cc1`: the z-score was 0.198.

Compound `O=C(NN=C1c2ccccc2-c2ccccc21)c1ccccn1` displayed a z-score of 0.564.

`CC1(c2ccccc2)CC(C)(C)N2C(=O)/C(=C3\SC(=S)NC3=O)c3cccc1c32` (configuration not stated): the z-score was 5.26 (active).

For `Oc1ccccc1N1CCN(c2ncccn2)CC1`, the z-score was found to be 0.0492.

Take `COc1ccc(-c2nc(C#N)c(NCCCN(C)C)o2)cc1OC`: the z-score was 11.2 (active).

`CCOC(=O)C1C(=O)Nc2nc3ccccc3n2C1C(C)C` (configuration not stated) came in with a z-score of -0.438.

For the compound `CCOCCCn1c(SCC(=O)/C(C#N)=C(\C)N)nc2ccccc2c1=O`, the z-score was -0.243.

Take `S=c1sc2c(N3CCN(Cc4ccccc4)CC3)ncnc2n1-c1ccccc1`: the z-score was 0.467.

As to `COc1ccc(Nc2ccc(S(=O)(=O)N3CCCCC3)cc2[N+](=O)[O-])cc1Cl`, the z-score was 0.547.
